# Assay results: the supplement of paper PMC12282887
# ± gives the standard deviation of the averaged measurements.
# Tests used:
# Assay in all cases: promoter activity interaction Z-score (Lux/OD deviation from empty-vector control); higher = stronger promoter induction by the compound
# [1] = test system: E. coli BW25113 acrABp lux reporter
# Summary of the method: (§1)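 Four 1:2 dilutions of each compound were tested in biological duplicates on E. coli BW25113 carrying low-copy luxCDABE promoter reporters, either wild type or deleted for one of three genes. Cultures of 40 µl LB Lennox in 384-well plates were kept at 37°C and read for OD600 and luminescence every 30 min for 12 h. Integration windows were 0–8 h for wild type and 1–9 h for deletion strains, and wells under 10% of the median growth value were discarded. The score is a Z-transformed residual of growth-normalised luminescence relative to a control fit.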
# [2] = test system: E. coli BW25113 marRABp lux reporter
# Summary of the method: as §1
# [3] = test system: E. coli BW25113 micFp lux reporter
# Summary of the method: as §1
# [4] = test system: E. coli BW25113 ompFp lux reporter
# Summary of the method: as §1
# [5] = test system: E. coli BW25113 robp lux reporter
# Summary of the method: as §1
# [6] = test system: E. coli BW25113 soxSp lux reporter
# Summary of the method: as §1
# [7] = test system: E. coli BW25113 tolCp lux reporter
# Summary of the method: as §1
# [8] = 0.0045 µg/ml, genetic background: wild type
# [9] = 0.0045 µg/ml, genetic background: ΔmarA
# [10] = 0.0045 µg/ml, genetic background: Δrob
# [11] = 0.0045 µg/ml, genetic background: ΔsoxS
# [12] = 0.009 µg/ml, genetic background: wild type
# [13] = 0.009 µg/ml, genetic background: ΔmarA
# [14] = 0.009 µg/ml, genetic background: Δrob
# [15] = 0.009 µg/ml, genetic background: ΔsoxS
# [16] = 0.12 µg/ml, genetic background: wild type
# [17] = 0.12 µg/ml, genetic background: ΔmarA
# [18] = 0.12 µg/ml, genetic background: Δrob
# [19] = 0.12 µg/ml, genetic background: ΔsoxS
# [20] = 0.23 µg/ml, genetic background: wild type
# [21] = 0.23 µg/ml, genetic background: ΔmarA
# [22] = 0.23 µg/ml, genetic background: Δrob
# [23] = 0.23 µg/ml, genetic background: ΔsoxS
# [24] = 0.47 µg/ml, genetic background: wild type
# [25] = 0.47 µg/ml, genetic background: ΔmarA
# [26] = 0.47 µg/ml, genetic background: Δrob
# [27] = 0.47 µg/ml, genetic background: ΔsoxS
# [28] = 0.94 µg/ml, genetic background: ΔmarA
# [29] = 0.94 µg/ml, genetic background: Δrob
# [30] = 0.94 µg/ml, genetic background: wild type
structure (smiles),measurement,setting,value
C[C@H]1COc2c(N3CCN(C)CC3)c(F)cc3c(=O)c(C(=O)O)cn1c23 [Levofloxacin],promoter activity interaction Z-score,[1]; [8],0.161 ± 0.16
same,promoter activity interaction Z-score,[1]; [9],1.19 ± 0.57
same,promoter activity interaction Z-score,[1]; [10],0.765 ± 0.3
same,promoter activity interaction Z-score,[1]; [11],0.13 ± 0.43
same,promoter activity interaction Z-score,[1]; [12],1.49 ± 0.47
same,promoter activity interaction Z-score,[1]; [13],3.65 ± 2.5
same,promoter activity interaction Z-score,[1]; [14],3
same,promoter activity interaction Z-score,[1]; [15],0.933 ± 0.088
same,promoter activity interaction Z-score,[2]; [8],0.0777 ± 0.09
same,promoter activity interaction Z-score,[2]; [9],0.886 ± 0.81
same,promoter activity interaction Z-score,[2]; [10],0.457 ± 0.39
same,promoter activity interaction Z-score,[2]; [11],0.129 ± 0.058
same,promoter activity interaction Z-score,[2]; [12],1.81 ± 0.43
same,promoter activity interaction Z-score,[2]; [14],2.37
same,promoter activity interaction Z-score,[2]; [15],1.61 ± 0.18
same,promoter activity interaction Z-score,[3]; [8],-0.267 ± 0.3
same,promoter activity interaction Z-score,[3]; [9],0.407 ± 0.14
same,promoter activity interaction Z-score,[3]; [10],0.249 ± 0.18
same,promoter activity interaction Z-score,[3]; [11],0.076 ± 0.062
same,promoter activity interaction Z-score,[3]; [12],0.268 ± 0.26
same,promoter activity interaction Z-score,[3]; [13],0.154 ± 0.1
same,promoter activity interaction Z-score,[3]; [14],-0.048
same,promoter activity interaction Z-score,[3]; [15],0.58 ± 0.097
same,promoter activity interaction Z-score,[4]; [8],0.0942 ± 0.084
same,promoter activity interaction Z-score,[4]; [9],0.337 ± 0.47
same,promoter activity interaction Z-score,[4]; [10],0.283 ± 0.32
same,promoter activity interaction Z-score,[4]; [11],0.00971 ± 0.41
same,promoter activity interaction Z-score,[4]; [12],0.729 ± 0.33
same,promoter activity interaction Z-score,[4]; [13],1.02 ± 1.5
same,promoter activity interaction Z-score,[4]; [15],2.15 ± 2.1
same,promoter activity interaction Z-score,[5]; [8],0.859 ± 0.36
same,promoter activity interaction Z-score,[5]; [9],0.95 ± 0.41
same,promoter activity interaction Z-score,[5]; [10],-0.178 ± 0.062
same,promoter activity interaction Z-score,[5]; [11],0.248 ± 0.29
same,promoter activity interaction Z-score,[5]; [12],-0.182 ± 0.079
same,promoter activity interaction Z-score,[5]; [13],0.841 ± 0.84
same,promoter activity interaction Z-score,[5]; [14],0.348
same,promoter activity interaction Z-score,[5]; [15],-0.154 ± 1.2
same,promoter activity interaction Z-score,[6]; [8],-0.114 ± 0.024
same,promoter activity interaction Z-score,[6]; [9],0.133 ± 0.013
same,promoter activity interaction Z-score,[6]; [10],-0.071 ± 0.15
same,promoter activity interaction Z-score,[6]; [11],0.197 ± 0.43
same,promoter activity interaction Z-score,[6]; [12],0.185 ± 0.047
same,promoter activity interaction Z-score,[6]; [13],0.0863 ± 0.079
same,promoter activity interaction Z-score,[6]; [14],-0.0469 ± 0.15
same,promoter activity interaction Z-score,[6]; [15],2.32 ± 0.6
same,promoter activity interaction Z-score,[7]; [8],-0.228 ± 1.2
same,promoter activity interaction Z-score,[7]; [9],0.741 ± 0.18
same,promoter activity interaction Z-score,[7]; [10],-0.128 ± 1
same,promoter activity interaction Z-score,[7]; [11],-0.647 ± 0.99
same,promoter activity interaction Z-score,[7]; [12],0.287 ± 1
same,promoter activity interaction Z-score,[7]; [13],0.606
same,promoter activity interaction Z-score,[7]; [14],-0.887
same,promoter activity interaction Z-score,[7]; [15],2.55 ± 1.9
NC[C@H]1O[C@H](O[C@H]2[C@H](O)[C@@H](O[C@H]3O[C@H](CO)[C@@H](O)[C@H](N)[C@H]3O)[C@H](N)C[C@@H]2N)[C@H](N)C[C@@H]1O [Tobramycin],promoter activity interaction Z-score,[1]; [16],0.275 ± 0.78
same,promoter activity interaction Z-score,[1]; [17],-0.0864 ± 0.66
same,promoter activity interaction Z-score,[1]; [18],-0.374 ± 0.06
same,promoter activity interaction Z-score,[1]; [19],-0.499 ± 0.77
same,promoter activity interaction Z-score,[1]; [20],0.0585 ± 0.16
same,promoter activity interaction Z-score,[1]; [21],-1.02 ± 0.59
same,promoter activity interaction Z-score,[1]; [22],-0.281 ± 0.11
same,promoter activity interaction Z-score,[1]; [23],-0.243 ± 0.067
same,promoter activity interaction Z-score,[1]; [24],0.268 ± 0.32
same,promoter activity interaction Z-score,[1]; [25],0.0843 ± 0.8
same,promoter activity interaction Z-score,[1]; [26],0.184 ± 0.22
same,promoter activity interaction Z-score,[1]; [27],-0.000211 ± 0.53
same,promoter activity interaction Z-score,[2]; [16],-0.211 ± 0.075
same,promoter activity interaction Z-score,[2]; [17],-0.0912 ± 0.16
same,promoter activity interaction Z-score,[2]; [18],-0.0729 ± 0.021
same,promoter activity interaction Z-score,[2]; [19],-0.3 ± 0.41
same,promoter activity interaction Z-score,[2]; [20],-0.379 ± 0.14
same,promoter activity interaction Z-score,[2]; [21],-0.269 ± 0.26
same,promoter activity interaction Z-score,[2]; [22],-0.264 ± 0.11
same,promoter activity interaction Z-score,[2]; [23],-0.0572 ± 0.44
same,promoter activity interaction Z-score,[2]; [24],0.112 ± 0.2
same,promoter activity interaction Z-score,[2]; [25],0.108 ± 0.0063
same,promoter activity interaction Z-score,[2]; [26],0.123 ± 0.14
same,promoter activity interaction Z-score,[2]; [27],0.021 ± 0.34
same,promoter activity interaction Z-score,[3]; [16],0.116 ± 0.093
same,promoter activity interaction Z-score,[3]; [17],-0.103 ± 0.25
same,promoter activity interaction Z-score,[3]; [18],-0.119 ± 0.027
same,promoter activity interaction Z-score,[3]; [19],-0.254 ± 0.025
same,promoter activity interaction Z-score,[3]; [20],0.0087 ± 0.2
same,promoter activity interaction Z-score,[3]; [21],-0.183 ± 0.0032
same,promoter activity interaction Z-score,[3]; [22],-0.106 ± 0.21
same,promoter activity interaction Z-score,[3]; [23],0.447 ± 0.0099
same,promoter activity interaction Z-score,[3]; [24],0.395 ± 0.47
same,promoter activity interaction Z-score,[3]; [25],-0.0629 ± 0.026
same,promoter activity interaction Z-score,[3]; [26],-0.0597 ± 0.061
same,promoter activity interaction Z-score,[3]; [27],-0.0982 ± 0.012
same,promoter activity interaction Z-score,[3]; [28],-0.362
same,promoter activity interaction Z-score,[3]; [29],-0.382
same,promoter activity interaction Z-score,[4]; [16],-0.387 ± 0.068
same,promoter activity interaction Z-score,[4]; [17],-0.3 ± 0.42
same,promoter activity interaction Z-score,[4]; [18],-0.413 ± 0.19
same,promoter activity interaction Z-score,[4]; [19],-0.487 ± 0.17
same,promoter activity interaction Z-score,[4]; [20],-0.622 ± 0.16
same,promoter activity interaction Z-score,[4]; [21],-0.759 ± 0.15
same,promoter activity interaction Z-score,[4]; [22],-0.556 ± 0.035
same,promoter activity interaction Z-score,[4]; [23],-0.0491 ± 0.17
same,promoter activity interaction Z-score,[4]; [24],-0.491 ± 0.36
same,promoter activity interaction Z-score,[4]; [25],-0.148 ± 0.12
same,promoter activity interaction Z-score,[4]; [26],-0.134 ± 0.25
same,promoter activity interaction Z-score,[4]; [27],-0.273 ± 0.14
same,promoter activity interaction Z-score,[5]; [16],0.0204 ± 0.029
same,promoter activity interaction Z-score,[5]; [17],-0.389 ± 0.14
same,promoter activity interaction Z-score,[5]; [18],-0.392 ± 0.68
same,promoter activity interaction Z-score,[5]; [19],-0.688 ± 0.16
same,promoter activity interaction Z-score,[5]; [20],-0.193 ± 0.42
same,promoter activity interaction Z-score,[5]; [21],-0.587 ± 0.68
same,promoter activity interaction Z-score,[5]; [22],-0.421 ± 0.28
same,promoter activity interaction Z-score,[5]; [23],-0.277 ± 0.056
same,promoter activity interaction Z-score,[5]; [24],0.112 ± 0.36
same,promoter activity interaction Z-score,[5]; [25],0.0227 ± 0.29
same,promoter activity interaction Z-score,[5]; [26],-0.0785 ± 0.74
same,promoter activity interaction Z-score,[5]; [27],-0.163 ± 0.8
same,promoter activity interaction Z-score,[5]; [28],-0.438
same,promoter activity interaction Z-score,[6]; [16],-0.268 ± 0.23
same,promoter activity interaction Z-score,[6]; [17],-0.327 ± 0.091
same,promoter activity interaction Z-score,[6]; [18],-0.404 ± 0.1
same,promoter activity interaction Z-score,[6]; [19],-0.552 ± 0.76
same,promoter activity interaction Z-score,[6]; [20],-0.406 ± 0.046
same,promoter activity interaction Z-score,[6]; [21],-0.398 ± 0.089
same,promoter activity interaction Z-score,[6]; [22],-0.3823 ± 0.0022
same,promoter activity interaction Z-score,[6]; [23],-0.224 ± 0.31
same,promoter activity interaction Z-score,[6]; [24],-0.337 ± 0.16
same,promoter activity interaction Z-score,[6]; [25],-0.48 ± 0.096
same,promoter activity interaction Z-score,[6]; [26],-0.274 ± 0.22
same,promoter activity interaction Z-score,[6]; [27],-0.474 ± 0.4
same,promoter activity interaction Z-score,[6]; [30],-0.762
same,promoter activity interaction Z-score,[6]; [29],-0.904
same,promoter activity interaction Z-score,[7]; [16],-0.242 ± 0.84
same,promoter activity interaction Z-score,[7]; [17],-0.0707 ± 0.59
same,promoter activity interaction Z-score,[7]; [18],-0.601 ± 1.1
same,promoter activity interaction Z-score,[7]; [19],-1.14 ± 0.68
same,promoter activity interaction Z-score,[7]; [20],-0.456 ± 0.35
same,promoter activity interaction Z-score,[7]; [21],-1.13 ± 0.17
same,promoter activity interaction Z-score,[7]; [22],-0.0625 ± 1.8
same,promoter activity interaction Z-score,[7]; [23],0.772 ± 0.56
same,promoter activity interaction Z-score,[7]; [24],-0.509 ± 0.71
same,promoter activity interaction Z-score,[7]; [25],-0.277 ± 0.22
same,promoter activity interaction Z-score,[7]; [26],1.06 ± 1.1
same,promoter activity interaction Z-score,[7]; [27],0.0909 ± 0.58
same,promoter activity interaction Z-score,[7]; [30],-0.901 ± 0.46
same,promoter activity interaction Z-score,[7]; [28],-0.459
same,promoter activity interaction Z-score,[7]; [29],-0.895 ± 0.19
same,promoter activity interaction Z-score,"[7]; 0.94 µg/ml, genetic background: ΔsoxS",-0.128 ± 1
